Sensor-assay potency score (higher = more potent) data for 60 sequences are collected here from the OligoGym collection.

Among the targets are EBNA1BP2; EBP; EEF1B2; EHD3; EIF3M; ENAM; ENTHD1; ENTPD8; EPAS1; EPDR1; EPHB3; EPHX1; EPHA8.
Holding throughout (test): pooled miR-30 sensor sort-seq; sequence = guide strand
What all share (conditions): shRNA
Also: reference of the scale not given here.

Consider TTCTGGATCAACAGCTTTCTGG, for which the sensor-assay potency score (higher = more potent) with EBNA1BP2 is -1.11. For TTGGCATCCAGCGTGCTCTGGG, the sensor-assay potency score (higher = more potent) with EBP is -0.0185. As for TTGAATGCTTCTGACGCACTCC, in the test with EEF1B2, the sensor-assay potency score (higher = more potent) was 0.113. Consider TATCTGTTCCAACTTTATCATC, for which, in the test with EEF1B2, the sensor-assay potency score (higher = more potent) is -1.68. For the sequence TGCAAACTCGTCGTCGTCCAGC, the sensor-assay potency score (higher = more potent) in the test with EHD3 is -1.01. On the same count and under the same terms, the same measure for TTTCTTGGGATCCACCACCAGG: -1.36.

With AACATCTTTATCATCCTCCTTC, the sensor-assay potency score (higher = more potent) in the test with EIF3M was 0.329. Still for that read-out and setting: the same measure for TAAAGTAGTCTTAAAAGGGTGT: 0.205. On to TTGAGGTATATTGTTCACCTTC, for which the sensor-assay potency score (higher = more potent) in the test with ENAM is -0.314. As to TATTTGTAAAGATACCATCTGA, the sensor-assay potency score (higher = more potent) with ENTHD1 was -0.616. In the test with ENTPD8, TAGCTGTGAGTGTAGACGCTGT came in with a sensor-assay potency score (higher = more potent) of 0.245.

Sequence TTGGGTGAACTTATCATTGGGT returned a sensor-assay potency score (higher = more potent) in the test with EPAS1 of 0.697. As for TTCAGCTTCAGCTTGTTGGAGA, the sensor-assay potency score (higher = more potent) in the test with EPAS1 is -0.377. Take TTTAAGAACATTTCAGAACAGG: in the test with EPAS1, the sensor-assay potency score (higher = more potent) was -0.533. With TTCATGTCCATGCTGTGGCGGC, the sensor-assay potency score (higher = more potent) with EPAS1 was -0.685. Turning to TAGTTTGAAAGATACTTGCTAA, the sensor-assay potency score (higher = more potent) in the test with ENTHD1 was -0.328. Regarding TTGAGGTTGACAGTACGGCCTC, in the test with EPAS1, the sensor-assay potency score (higher = more potent) was -0.329. For the sequence TTTGGCAACAACAATAACGAGG, the sensor-assay potency score (higher = more potent) with EPAS1 is -0.434. Turning to TTACAATCTCCTTCACTCGGTC, the sensor-assay potency score (higher = more potent) with ENTHD1 was determined as 0.0777. For the sequence TCACACATGATGATGAGGCAGG, the sensor-assay potency score (higher = more potent) in the test with EPAS1 was -0.0655. For TAGACGCTGTAGTCGGAGCCGT, the sensor-assay potency score (higher = more potent) with ENTPD8 was -0.675. Still for that read-out and setting: then TTGCCTGTCCCTTCAACTGTGA, with -0.84.

Sequence TAGAAGACAACTGTTGATGGGA displayed a sensor-assay potency score (higher = more potent) with ENTHD1 of 0.377.

Turning to TCAACTGTGAGGTTCTGGGGGA, the sensor-assay potency score (higher = more potent) in the test with ENTPD8 stood at 0.228.

For the sequence TTTAACTCCTAACACTAGCATC, the sensor-assay potency score (higher = more potent) with ENTHD1 is -1.32. As to TACAAGTTGTCCATCTGCTGGT, the sensor-assay potency score (higher = more potent) in the test with EPAS1 was 0.354. Still for that read-out and setting: the same measure for TAGAAGTCATTGAAGGTGGGGA: 0.421.

Consider TAGTCGGAGCCGTAGAGGCGAA, for which the sensor-assay potency score (higher = more potent) in the test with ENTPD8 was -1.54. For the sequence TTGTGTGTTCGCAGGAAGCTGA, the sensor-assay potency score (higher = more potent) in the test with EPAS1 is -0.595. Take TTATCATCCATCTGAATGCTGG: in the test with ENTHD1, the sensor-assay potency score (higher = more potent) was -0.718. In the test with EPAS1, TTGTTGTAGACTTTCACCTGGC came in with a sensor-assay potency score (higher = more potent) of 0.403. Take TACTTGACCAACATGCTGGTAA: the sensor-assay potency score (higher = more potent) in the test with ENTHD1 was 0.494. Still for that read-out and setting: the same measure for TTGTGAACTATTCAGACTCATG: -1.36. TTGAACAGGGATTCAGTCTGGT came in with a sensor-assay potency score (higher = more potent) with EPAS1 of 0.262. On to TTTCAGGTACAAGTTGTCCATC, for which, in the test with EPAS1, the sensor-assay potency score (higher = more potent) was -1.4. For TAGCCGCTGAGGTAGCACGGGT, the sensor-assay potency score (higher = more potent) with ENTPD8 is -0.869. Same read-out and setting: the same measure for TAGTTGACAGTGATCCAACCAA: 0.0426; for TCAGCATCTGGTCCCGTCCAAA: -1.74.

As for TTGCTCTTCATACTCCAGCTGT, the sensor-assay potency score (higher = more potent) with EPAS1 was -0.454. The same measure, in the same setting: then TTTGTCATGGCACTGAAGCAGT, with -0.635. On to TTCACCTCACAGTCATATCTGG, for which the sensor-assay potency score (higher = more potent) with EPAS1 was -0.278. On to TTTTATTATGTAACCTTCCAAA, for which the sensor-assay potency score (higher = more potent) with ENTHD1 was -1.23.

With TCAAACACGATCCCAAACTTGA, in the test with ENTPD8, the sensor-assay potency score (higher = more potent) was -0.982. Take TCTGTGGACATGTCTTTGCTTT: the sensor-assay potency score (higher = more potent) with EPAS1 was -0.503.

TTCAACTGTGAGGTTCTGGGGG showed a sensor-assay potency score (higher = more potent) in the test with ENTPD8 of 0.121.

For TAGAACACCTCCGTCTCCTTGC, in the test with EPAS1, the sensor-assay potency score (higher = more potent) was 0.306.

Consider TTGACCAGCGTCCCCAAGCCGT, for which, in the test with ENTPD8, the sensor-assay potency score (higher = more potent) was -1.42. As to TAGTTGACACACATGATGCACT, the sensor-assay potency score (higher = more potent) with EPAS1 is -0.913. In the test with EPAS1, TTTTCTGACAGAAAGATCATGT showed a sensor-assay potency score (higher = more potent) of 0.329. TTAGGAGACAATAGTCTCCTGA: the sensor-assay potency score (higher = more potent) with EPDR1 is -0.95. Take TAGTCTCATATCCATCTCCAGC: the sensor-assay potency score (higher = more potent) in the test with EPDR1 is -1.45.

Regarding ATGACAATTCCGTAGCTCCAGA, the sensor-assay potency score (higher = more potent) with EPHB3 is -1.32. Still for that read-out and setting: the same measure for TATGACAGCACCAAGGGCGGGG: -0.054.

TTGGTCAGCAGGTCGTCCAGGG: in the test with EPHX1, the sensor-assay potency score (higher = more potent) is -0.558. Consider TTACACACCTGGTATGTGCGGA, for which the sensor-assay potency score (higher = more potent) with EPHB3 was 0.227. On to TAGTACTTGATCTCATACTCCA, for which the sensor-assay potency score (higher = more potent) with EPHA8 was -0.186. On the same count and under the same terms, then TTTGAGGAACTGGCTTTCTTGT, with -1.09. For TTGAGCTCCACGTAGACCCGCT, the sensor-assay potency score (higher = more potent) with EPHB3 worked out at 0.189.

For the sequence TTGTCATCACAGCGTGAGCAGG, the sensor-assay potency score (higher = more potent) with EPHB3 is -1.61.

Regarding TGCATGATGGTGAACTGCCCGT, in the test with EPHA8, the sensor-assay potency score (higher = more potent) was -1.1.
